Assay in all cases: DAPPL (digital affinity profiling via proximity ligation, sequencing); 10 mM Tris-HCl pH 7.5, 50 mM NaCl, 1 mM DTT, 4% glycerol, room temperature, 30 min; GST-TFs on glutathione beads, 16-mer random dsDNA library, 0.1% formaldehyde crosslink after washing; high values mean tight binding
One experiment has as its target T1, FEV (Homo sapiens, UniProt Q99581 1-238).
T1 sequence: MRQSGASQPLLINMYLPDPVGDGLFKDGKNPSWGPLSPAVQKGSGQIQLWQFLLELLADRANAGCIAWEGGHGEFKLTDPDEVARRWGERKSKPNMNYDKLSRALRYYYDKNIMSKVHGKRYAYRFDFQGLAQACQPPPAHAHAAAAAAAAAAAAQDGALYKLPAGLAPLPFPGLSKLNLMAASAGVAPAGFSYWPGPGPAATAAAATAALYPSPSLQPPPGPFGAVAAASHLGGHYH
Particulars: protein: recombinant; tags: N-terminal GST; dsDNA, one strand shown. A digest of the protocol: (§1)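 Binding signal is given per hexamer as its read frequency for a factor divided by its frequency in the tag-only sample. GST-fused human transcription factors were expressed in yeast, captured on glutathione beads, barcoded with DNA and pooled with that sample, then incubated with 200 nmole of a 16-mer random double-stranded DNA library in Tris/NaCl/DTT/glycerol buffer for 30 min at room temperature. The pools were then washed, crosslinked, proximity-ligated, amplified by PCR and sequenced on an Illumina NextSeq500.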

The next experiment has as its target ETV5 (Homo sapiens, UniProt P41161 1-510). Particulars: protein: recombinant; tags: N-terminal GST; dsDNA, one strand shown. A digest of the protocol:
as §1

The target of another experiment is HSF1 (Homo sapiens, UniProt Q00613 1-529). Particulars: protein: recombinant; tags: N-terminal GST; chain copies: 3; dsDNA, one strand shown. A digest of the protocol:
as §1

The next experiment concerns the target T2, SPIC (Homo sapiens, UniProt Q8N5J4 1-248).
T2 sequence: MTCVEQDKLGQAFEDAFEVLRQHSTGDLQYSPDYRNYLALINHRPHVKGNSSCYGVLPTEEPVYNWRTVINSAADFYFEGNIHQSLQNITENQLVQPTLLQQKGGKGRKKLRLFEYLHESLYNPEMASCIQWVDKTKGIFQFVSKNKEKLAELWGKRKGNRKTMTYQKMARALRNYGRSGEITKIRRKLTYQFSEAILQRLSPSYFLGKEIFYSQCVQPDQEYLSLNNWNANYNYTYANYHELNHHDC
To be noted: protein: recombinant; tags: N-terminal GST; dsDNA, one strand shown. A digest of the protocol:
as §1

For another experiment, the target named is ELF4 (Homo sapiens, UniProt Q99607 1-663). To be noted: protein: recombinant; tags: N-terminal GST; dsDNA, one strand shown. A digest of the protocol: as §1
Chain of ELF4 (Q99607 whole entry): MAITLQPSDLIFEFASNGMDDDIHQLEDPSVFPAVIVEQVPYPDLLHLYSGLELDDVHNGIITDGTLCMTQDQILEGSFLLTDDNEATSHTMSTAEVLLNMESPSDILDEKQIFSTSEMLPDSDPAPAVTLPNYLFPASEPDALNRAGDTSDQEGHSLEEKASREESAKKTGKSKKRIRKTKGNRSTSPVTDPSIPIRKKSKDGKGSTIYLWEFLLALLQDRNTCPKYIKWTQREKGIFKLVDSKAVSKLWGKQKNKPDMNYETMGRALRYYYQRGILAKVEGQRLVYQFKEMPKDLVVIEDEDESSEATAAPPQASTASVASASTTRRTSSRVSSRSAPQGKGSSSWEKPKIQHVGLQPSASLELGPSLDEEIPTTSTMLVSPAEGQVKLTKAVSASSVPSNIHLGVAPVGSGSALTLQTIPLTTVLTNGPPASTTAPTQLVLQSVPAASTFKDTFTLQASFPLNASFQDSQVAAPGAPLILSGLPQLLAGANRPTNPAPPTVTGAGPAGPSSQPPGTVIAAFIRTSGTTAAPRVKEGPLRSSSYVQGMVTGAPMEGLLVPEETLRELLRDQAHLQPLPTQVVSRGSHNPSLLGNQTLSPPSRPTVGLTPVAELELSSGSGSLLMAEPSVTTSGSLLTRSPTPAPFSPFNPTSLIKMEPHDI
For a further experiment, the target named is T3, ELK4 (Homo sapiens, UniProt P28324-2 1-405).
T3 sequence: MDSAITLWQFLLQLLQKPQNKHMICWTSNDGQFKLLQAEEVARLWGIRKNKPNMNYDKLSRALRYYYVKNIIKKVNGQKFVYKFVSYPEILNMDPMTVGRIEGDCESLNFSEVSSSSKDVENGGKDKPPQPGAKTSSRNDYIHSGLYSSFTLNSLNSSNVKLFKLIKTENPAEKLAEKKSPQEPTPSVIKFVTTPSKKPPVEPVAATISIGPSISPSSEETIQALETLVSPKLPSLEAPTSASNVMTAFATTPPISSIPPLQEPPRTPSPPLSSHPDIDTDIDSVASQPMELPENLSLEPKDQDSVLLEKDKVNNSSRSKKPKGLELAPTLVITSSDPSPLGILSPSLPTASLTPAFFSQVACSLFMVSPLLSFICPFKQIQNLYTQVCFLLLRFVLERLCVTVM
Particulars: protein: recombinant; tags: N-terminal GST; dsDNA, one strand shown. A digest of the protocol: as §1

The target in another experiment is T4, ETV2 (Homo sapiens, UniProt O00321 1-342).
T4 sequence: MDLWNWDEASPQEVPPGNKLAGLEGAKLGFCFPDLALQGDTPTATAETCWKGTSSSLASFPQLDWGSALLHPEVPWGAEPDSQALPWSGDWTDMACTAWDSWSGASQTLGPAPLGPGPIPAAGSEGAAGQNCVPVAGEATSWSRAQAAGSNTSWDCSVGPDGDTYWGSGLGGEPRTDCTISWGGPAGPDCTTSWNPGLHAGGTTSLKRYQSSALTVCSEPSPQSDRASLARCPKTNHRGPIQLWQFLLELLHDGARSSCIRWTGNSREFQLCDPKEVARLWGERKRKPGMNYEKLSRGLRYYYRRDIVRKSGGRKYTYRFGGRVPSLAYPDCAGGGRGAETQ
Particulars: protein: recombinant; tags: N-terminal GST; dsDNA, one strand shown. A digest of the protocol: as §1

The target of a further experiment is T5, ELF3 (Homo sapiens, UniProt P78545 1-371).
T5 sequence: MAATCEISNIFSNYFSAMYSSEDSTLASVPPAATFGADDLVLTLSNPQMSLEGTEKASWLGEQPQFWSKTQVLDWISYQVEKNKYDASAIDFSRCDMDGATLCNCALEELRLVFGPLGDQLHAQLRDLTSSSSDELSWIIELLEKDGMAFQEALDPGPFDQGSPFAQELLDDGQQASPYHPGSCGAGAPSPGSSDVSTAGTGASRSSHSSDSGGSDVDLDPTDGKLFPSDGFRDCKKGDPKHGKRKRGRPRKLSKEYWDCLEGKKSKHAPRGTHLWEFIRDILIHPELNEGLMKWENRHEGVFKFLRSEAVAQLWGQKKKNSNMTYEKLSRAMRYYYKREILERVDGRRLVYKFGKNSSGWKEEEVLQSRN
Particulars: protein: recombinant; tags: N-terminal GST; dsDNA, one strand shown. The method in brief:
as §1

The next experiment addresses CRX (Homo sapiens, UniProt O43186 1-299). To be noted: protein: recombinant; tags: N-terminal GST; dsDNA, one strand shown. A digest of the protocol: as §1
A further experiment addresses ETV1 (Homo sapiens, UniProt P50549 1-477). To be noted: protein: recombinant; tags: N-terminal GST; dsDNA, one strand shown. A digest of the protocol: as §1
The next experiment deals with T6, ERF (Homo sapiens, UniProt P50548 1-548).
T6 sequence: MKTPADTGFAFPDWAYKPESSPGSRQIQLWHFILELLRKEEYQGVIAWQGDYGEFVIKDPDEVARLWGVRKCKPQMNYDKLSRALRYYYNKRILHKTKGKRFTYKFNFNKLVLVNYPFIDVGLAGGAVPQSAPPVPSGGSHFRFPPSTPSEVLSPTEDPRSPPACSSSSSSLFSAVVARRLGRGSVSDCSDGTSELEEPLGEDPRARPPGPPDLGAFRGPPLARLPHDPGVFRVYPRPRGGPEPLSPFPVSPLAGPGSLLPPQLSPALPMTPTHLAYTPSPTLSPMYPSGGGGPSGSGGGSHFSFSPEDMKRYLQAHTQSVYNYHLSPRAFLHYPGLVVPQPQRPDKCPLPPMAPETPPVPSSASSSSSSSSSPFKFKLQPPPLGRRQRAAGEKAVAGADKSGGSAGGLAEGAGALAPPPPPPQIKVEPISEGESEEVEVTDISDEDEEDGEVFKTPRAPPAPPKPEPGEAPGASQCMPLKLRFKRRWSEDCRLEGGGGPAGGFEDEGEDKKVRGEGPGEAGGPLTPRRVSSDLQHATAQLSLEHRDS
To be noted: protein: recombinant; tags: N-terminal GST; dsDNA, one strand shown. The method in brief:
as §1

The target of another experiment is T7, ETV3L (Homo sapiens, UniProt Q6ZN32 1-361).
T7 sequence: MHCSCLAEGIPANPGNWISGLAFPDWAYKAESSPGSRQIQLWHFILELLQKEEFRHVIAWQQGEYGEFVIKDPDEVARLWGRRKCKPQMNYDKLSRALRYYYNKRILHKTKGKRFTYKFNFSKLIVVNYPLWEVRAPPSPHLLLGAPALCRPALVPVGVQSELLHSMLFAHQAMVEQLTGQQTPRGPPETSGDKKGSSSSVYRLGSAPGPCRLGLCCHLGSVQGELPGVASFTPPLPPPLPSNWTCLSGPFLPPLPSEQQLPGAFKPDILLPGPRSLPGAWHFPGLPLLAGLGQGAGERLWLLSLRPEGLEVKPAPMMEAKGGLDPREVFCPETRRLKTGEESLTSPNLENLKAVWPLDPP
Particulars: protein: recombinant; tags: N-terminal GST; dsDNA, one strand shown. The method in brief: as §1

For another experiment, the target named is T8, ETS2 (Homo sapiens, UniProt P15036 1-469).
T8 sequence: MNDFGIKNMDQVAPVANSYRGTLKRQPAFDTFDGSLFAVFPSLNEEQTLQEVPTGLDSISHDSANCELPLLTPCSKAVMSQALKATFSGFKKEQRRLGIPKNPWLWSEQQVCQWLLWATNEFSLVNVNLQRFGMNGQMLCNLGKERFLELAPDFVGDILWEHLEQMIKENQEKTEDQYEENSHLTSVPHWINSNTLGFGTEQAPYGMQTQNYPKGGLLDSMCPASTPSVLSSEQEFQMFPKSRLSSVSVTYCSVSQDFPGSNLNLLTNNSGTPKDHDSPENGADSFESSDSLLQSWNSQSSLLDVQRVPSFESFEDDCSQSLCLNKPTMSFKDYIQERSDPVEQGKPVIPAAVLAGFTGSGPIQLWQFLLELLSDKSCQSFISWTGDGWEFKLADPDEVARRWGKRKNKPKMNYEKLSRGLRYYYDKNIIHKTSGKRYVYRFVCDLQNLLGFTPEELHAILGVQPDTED
To be noted: protein: recombinant; tags: N-terminal GST; dsDNA, one strand shown. The method in brief:
as §1

Another experiment has as its target T9, SPDEF (Homo sapiens, UniProt O95238 1-335).
T9 sequence: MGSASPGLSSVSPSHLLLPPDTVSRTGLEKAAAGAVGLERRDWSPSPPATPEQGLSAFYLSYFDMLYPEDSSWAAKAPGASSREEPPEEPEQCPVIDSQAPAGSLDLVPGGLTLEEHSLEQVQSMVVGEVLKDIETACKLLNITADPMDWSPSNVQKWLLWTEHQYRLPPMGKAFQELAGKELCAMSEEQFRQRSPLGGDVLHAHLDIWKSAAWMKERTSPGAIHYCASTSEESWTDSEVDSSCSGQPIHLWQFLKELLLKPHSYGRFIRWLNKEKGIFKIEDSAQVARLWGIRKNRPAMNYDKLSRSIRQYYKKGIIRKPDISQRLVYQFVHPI
To be noted: protein: recombinant; tags: N-terminal GST; dsDNA, one strand shown. The method in brief:
as §1

A further experiment addresses T10, ETV7 (Homo sapiens, UniProt Q9Y603 1-341).
T10 sequence: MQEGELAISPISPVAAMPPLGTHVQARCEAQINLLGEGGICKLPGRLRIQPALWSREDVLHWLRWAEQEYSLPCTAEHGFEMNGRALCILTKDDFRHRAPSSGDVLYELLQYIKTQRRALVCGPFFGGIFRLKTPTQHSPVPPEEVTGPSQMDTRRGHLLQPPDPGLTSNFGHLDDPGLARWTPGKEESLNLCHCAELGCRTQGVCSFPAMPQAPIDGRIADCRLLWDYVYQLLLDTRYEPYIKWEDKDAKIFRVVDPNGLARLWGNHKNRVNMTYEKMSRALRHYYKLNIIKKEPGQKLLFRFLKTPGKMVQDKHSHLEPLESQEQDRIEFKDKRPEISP
To be noted: protein: recombinant; tags: N-terminal GST; dsDNA, one strand shown. The method in brief:
as §1

The next experiment concerns the target T11, ELF5 (Homo sapiens, UniProt Q9UKW6-2 1-255).
T11 sequence: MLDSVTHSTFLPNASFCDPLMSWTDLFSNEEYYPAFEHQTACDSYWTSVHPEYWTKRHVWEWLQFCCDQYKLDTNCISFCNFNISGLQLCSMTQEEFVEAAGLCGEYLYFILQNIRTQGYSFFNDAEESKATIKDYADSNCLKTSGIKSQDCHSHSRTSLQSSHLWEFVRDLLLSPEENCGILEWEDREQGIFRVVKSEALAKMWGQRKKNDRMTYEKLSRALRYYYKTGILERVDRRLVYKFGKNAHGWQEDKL
To be noted: protein: recombinant; tags: N-terminal GST; dsDNA, one strand shown. The method in brief: as §1

A further experiment concerns the target T12, ETV3 (Homo sapiens, UniProt P41162-2 1-143).
T12 sequence: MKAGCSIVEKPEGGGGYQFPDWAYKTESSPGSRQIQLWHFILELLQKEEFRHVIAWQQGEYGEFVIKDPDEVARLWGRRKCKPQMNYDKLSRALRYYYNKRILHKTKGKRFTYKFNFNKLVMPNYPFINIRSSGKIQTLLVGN
To be noted: protein: recombinant; tags: N-terminal GST; dsDNA, one strand shown. A digest of the protocol:
as §1

The target of a further experiment is ETV6 (Homo sapiens, UniProt P41212 1-452). Particulars: protein: recombinant; tags: N-terminal GST; dsDNA, one strand shown. A digest of the protocol: as §1
Chain of ETV6 (P41212 whole entry): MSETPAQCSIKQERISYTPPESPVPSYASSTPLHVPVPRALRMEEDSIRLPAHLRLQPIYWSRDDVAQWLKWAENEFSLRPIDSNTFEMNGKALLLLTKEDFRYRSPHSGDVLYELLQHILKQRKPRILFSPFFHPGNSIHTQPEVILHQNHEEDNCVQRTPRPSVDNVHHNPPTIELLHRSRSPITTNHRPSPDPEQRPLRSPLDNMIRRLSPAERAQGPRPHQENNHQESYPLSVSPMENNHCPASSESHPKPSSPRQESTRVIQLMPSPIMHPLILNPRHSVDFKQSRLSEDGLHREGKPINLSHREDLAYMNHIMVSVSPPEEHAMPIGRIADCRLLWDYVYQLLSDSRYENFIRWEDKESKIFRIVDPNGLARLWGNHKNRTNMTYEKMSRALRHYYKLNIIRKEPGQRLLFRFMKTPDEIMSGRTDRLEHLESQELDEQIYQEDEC

Chain of CRX (O43186 whole entry): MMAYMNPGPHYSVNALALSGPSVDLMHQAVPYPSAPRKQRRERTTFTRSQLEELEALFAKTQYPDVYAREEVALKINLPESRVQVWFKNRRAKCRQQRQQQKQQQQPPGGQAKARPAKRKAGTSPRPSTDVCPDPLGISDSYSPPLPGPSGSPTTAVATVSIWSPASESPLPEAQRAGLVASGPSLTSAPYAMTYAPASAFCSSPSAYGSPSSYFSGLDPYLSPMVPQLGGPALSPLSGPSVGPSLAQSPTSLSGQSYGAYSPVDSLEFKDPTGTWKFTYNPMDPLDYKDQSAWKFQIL
Chain of HSF1 (Q00613 whole entry): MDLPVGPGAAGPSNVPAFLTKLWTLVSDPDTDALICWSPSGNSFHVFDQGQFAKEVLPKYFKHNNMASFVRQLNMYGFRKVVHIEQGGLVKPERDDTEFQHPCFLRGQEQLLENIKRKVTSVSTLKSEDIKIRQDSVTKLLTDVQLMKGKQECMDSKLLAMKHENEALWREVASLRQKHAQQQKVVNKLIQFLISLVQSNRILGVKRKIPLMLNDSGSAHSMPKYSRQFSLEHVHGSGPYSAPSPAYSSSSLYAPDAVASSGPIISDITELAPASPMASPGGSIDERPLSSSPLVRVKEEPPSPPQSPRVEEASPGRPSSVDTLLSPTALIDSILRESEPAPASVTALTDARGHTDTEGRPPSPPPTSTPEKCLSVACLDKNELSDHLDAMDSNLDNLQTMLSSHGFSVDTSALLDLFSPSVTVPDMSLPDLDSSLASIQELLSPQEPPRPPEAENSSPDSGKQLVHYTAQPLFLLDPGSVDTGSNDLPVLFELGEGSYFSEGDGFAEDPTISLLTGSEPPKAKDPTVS
Chain of ETV1 (P50549 whole entry): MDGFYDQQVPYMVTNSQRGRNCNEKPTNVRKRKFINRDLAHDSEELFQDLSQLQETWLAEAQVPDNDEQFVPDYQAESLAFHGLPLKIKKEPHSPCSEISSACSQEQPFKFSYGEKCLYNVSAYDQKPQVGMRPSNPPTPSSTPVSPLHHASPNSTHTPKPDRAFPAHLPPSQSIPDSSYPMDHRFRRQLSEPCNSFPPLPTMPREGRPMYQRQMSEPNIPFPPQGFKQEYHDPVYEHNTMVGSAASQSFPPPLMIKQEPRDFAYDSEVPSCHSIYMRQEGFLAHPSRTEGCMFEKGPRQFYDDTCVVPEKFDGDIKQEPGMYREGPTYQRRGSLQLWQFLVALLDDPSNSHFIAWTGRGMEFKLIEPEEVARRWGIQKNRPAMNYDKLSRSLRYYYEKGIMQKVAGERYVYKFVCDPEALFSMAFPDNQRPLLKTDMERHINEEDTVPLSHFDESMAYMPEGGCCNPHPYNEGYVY
Chain of ETV5 (P41161 whole entry): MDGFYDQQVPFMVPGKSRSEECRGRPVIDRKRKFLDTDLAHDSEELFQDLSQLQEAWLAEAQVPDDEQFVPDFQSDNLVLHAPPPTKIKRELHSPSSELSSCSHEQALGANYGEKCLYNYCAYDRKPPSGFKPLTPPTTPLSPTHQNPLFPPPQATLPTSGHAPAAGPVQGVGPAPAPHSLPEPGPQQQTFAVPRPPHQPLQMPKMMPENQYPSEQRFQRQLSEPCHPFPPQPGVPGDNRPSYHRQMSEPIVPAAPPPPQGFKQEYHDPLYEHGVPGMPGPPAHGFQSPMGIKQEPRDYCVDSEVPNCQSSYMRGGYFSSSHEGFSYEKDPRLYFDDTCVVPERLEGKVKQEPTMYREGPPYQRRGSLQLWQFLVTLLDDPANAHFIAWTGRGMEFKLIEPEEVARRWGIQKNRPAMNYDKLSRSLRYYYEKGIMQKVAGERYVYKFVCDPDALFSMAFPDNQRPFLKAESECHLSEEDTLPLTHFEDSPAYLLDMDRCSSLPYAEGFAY

Turning to GTTATT, the binding signal with FEV is 1.08 fold enrichment (6-mer frequency, TF over GST control); with ETV5, 1.26 fold enrichment (6-mer frequency, TF over GST control); with HSF1, 1.19 fold enrichment (6-mer frequency, TF over GST control); in the experiment with SPIC it was 1.29 fold enrichment (6-mer frequency, TF over GST control); with ELF4 it was 1.16 fold enrichment (6-mer frequency, TF over GST control); with ELK4, 1.17 fold enrichment (6-mer frequency, TF over GST control). The binding signal in the experiment with ETV2 was 1.27 fold enrichment (6-mer frequency, TF over GST control); with ELF3 it was 1.22 fold enrichment (6-mer frequency, TF over GST control); with CRX, 1.32 fold enrichment (6-mer frequency, TF over GST control); with ETV1 it was 1.12 fold enrichment (6-mer frequency, TF over GST control); with ERF it was 1.12 fold enrichment (6-mer frequency, TF over GST control); with ETV3L, 1.13 fold enrichment (6-mer frequency, TF over GST control). Also, the binding signal with ETS2 was 1.14 fold enrichment (6-mer frequency, TF over GST control); with SPDEF it was 1.04 fold enrichment (6-mer frequency, TF over GST control); with ETV7, 1.29 fold enrichment (6-mer frequency, TF over GST control); with ELF5, 1.21 fold enrichment (6-mer frequency, TF over GST control); with ETV3 it was 1.2 fold enrichment (6-mer frequency, TF over GST control); with ETV6 it was 1.2 fold enrichment (6-mer frequency, TF over GST control).
